Holding throughout (parameters): scale not given: direction of the effect not stated beside the values
Assay [1] addresses Protein translocase subunit SecA (Escherichia coli (strain K12)) (UniProt P10408). The assay can be described thus: Assay to Identify E. coli SecA ATPase Inhibitors. As to conditions: 30 µM. Format: functional.
Assay [2] deals with T1, Ubiquitin-activating enzyme e1, putative (Leishmania donovani (strain BPK282A1)) (UniProt E9BSI1).
T1 sequence (whole entry): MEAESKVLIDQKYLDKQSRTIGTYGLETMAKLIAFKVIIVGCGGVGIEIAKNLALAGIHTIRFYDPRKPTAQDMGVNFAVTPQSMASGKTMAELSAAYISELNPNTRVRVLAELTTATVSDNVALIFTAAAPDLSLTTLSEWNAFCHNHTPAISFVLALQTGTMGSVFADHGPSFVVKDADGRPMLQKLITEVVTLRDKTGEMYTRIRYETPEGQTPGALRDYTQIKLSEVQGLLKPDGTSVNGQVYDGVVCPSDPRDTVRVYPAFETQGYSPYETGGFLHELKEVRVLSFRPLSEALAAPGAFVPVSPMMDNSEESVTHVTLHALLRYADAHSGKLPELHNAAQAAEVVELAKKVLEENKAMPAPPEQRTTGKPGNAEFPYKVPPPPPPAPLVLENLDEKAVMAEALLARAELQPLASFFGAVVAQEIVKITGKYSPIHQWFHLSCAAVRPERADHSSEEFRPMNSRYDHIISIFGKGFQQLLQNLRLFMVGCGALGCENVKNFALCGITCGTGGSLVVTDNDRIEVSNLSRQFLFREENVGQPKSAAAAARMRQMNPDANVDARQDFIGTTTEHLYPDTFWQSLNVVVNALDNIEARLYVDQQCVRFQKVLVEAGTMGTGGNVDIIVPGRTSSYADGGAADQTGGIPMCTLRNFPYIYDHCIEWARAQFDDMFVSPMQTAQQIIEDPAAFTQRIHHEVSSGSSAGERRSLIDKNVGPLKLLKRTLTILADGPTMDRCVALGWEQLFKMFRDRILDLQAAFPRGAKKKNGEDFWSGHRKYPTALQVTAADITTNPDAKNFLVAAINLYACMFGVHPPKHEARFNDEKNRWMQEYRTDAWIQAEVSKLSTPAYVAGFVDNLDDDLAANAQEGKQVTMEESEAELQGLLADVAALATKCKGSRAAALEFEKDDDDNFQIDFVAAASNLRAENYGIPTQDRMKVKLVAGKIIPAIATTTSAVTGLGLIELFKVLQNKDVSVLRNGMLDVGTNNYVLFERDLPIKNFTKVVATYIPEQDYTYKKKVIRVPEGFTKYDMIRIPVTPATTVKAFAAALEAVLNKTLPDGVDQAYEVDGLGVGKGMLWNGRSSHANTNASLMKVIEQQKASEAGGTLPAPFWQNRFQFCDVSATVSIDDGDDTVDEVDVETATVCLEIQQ
The assay can be described thus: Leishmania donovani Ubiquitin Activating Enzyme (LdE1). As to conditions: 30 µM. Format: functional.

The target of assay [3] is AMP-activated protein kinase, AMPK (Homo sapiens) (UniProt P54646+O43741+P54619+Q9UGJ0+Q9Y478+Q13131+Q9UGI9). As to the kind of experiment: AMP-dependent Kinase enzyme assay. An in vitro enzyme assay that detects ADP turnover that is directly proportional to AMPK activity. This uses naive AMPK that is activated during the assay with MK-8722. In kind it is functional. Conditions: 30 µM.

Assay [4] deals with Sialic acid-binding Ig-like lectin 9 (Homo sapiens) (UniProt Q9Y336). The assay can be described thus: Hs-Siglec9 ALPHAscreen SOP 20170721. As to conditions: 10 µM.
The next assay relates to Trypanosoma cruzi. The assay can be described thus: Trypanosoma cruzi phosphomannomutase and mannose-1-phosphate guanylyltransferase assay. Conditions: 10 µM. Format: functional.
In assay [5] the target is T2, Arginase-2, mitochondrial (Homo sapiens) (UniProt P78540).
T2 sequence (whole entry): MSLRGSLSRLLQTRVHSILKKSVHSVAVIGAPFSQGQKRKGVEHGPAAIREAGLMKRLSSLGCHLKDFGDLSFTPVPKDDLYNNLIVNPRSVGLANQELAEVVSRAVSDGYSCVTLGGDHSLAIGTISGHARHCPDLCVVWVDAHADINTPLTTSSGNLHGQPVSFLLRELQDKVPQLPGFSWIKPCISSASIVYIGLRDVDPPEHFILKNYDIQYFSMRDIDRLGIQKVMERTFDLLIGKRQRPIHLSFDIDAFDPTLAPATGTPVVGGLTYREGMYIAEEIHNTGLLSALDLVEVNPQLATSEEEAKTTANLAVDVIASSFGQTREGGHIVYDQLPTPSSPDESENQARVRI
As to the kind of experiment: in vitro enzyme assay to detect the production of urea directly proportional to the activity of Arginase II. Note: in the data most compounds retested in dose-response had high values. In kind it is functional. Conditions: 33.3 µM.

Assay [6] deals with T3, Proteasome subunit beta (Trypanosoma cruzi) (UniProt O96673).
T3 sequence (whole entry): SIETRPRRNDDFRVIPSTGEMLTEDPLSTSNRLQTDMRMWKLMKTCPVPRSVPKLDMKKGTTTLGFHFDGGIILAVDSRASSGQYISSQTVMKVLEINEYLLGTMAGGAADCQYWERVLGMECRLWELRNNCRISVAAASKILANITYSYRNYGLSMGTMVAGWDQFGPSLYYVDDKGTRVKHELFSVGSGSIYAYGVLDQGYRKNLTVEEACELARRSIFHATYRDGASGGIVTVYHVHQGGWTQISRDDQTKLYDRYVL
The assay can be described thus: Trypanosoma cruzi proteasome chymotrypsin-like activity (TcProtChymo) assay. Note: in the data most compounds retested in dose-response had high values. In kind it is functional. Conditions: 9.37 µM.

For another assay, the species on record is Homo sapiens. The assay can be described thus: To identify inhibition of the IFN signalling (Jak-Stat) pathway via expression of an eGFP reporter gene under the control of an IFN-stimulated response element (ISRE) containing MxA promoter. Format: functional. Conditions: 30 µM.
Assay [7] concerns the target T4, Tyrosyl-tRNA synthetase, putative (Trypanosoma cruzi (strain CL Brener)) (UniProt Q4DSP6).
T4 sequence (whole entry): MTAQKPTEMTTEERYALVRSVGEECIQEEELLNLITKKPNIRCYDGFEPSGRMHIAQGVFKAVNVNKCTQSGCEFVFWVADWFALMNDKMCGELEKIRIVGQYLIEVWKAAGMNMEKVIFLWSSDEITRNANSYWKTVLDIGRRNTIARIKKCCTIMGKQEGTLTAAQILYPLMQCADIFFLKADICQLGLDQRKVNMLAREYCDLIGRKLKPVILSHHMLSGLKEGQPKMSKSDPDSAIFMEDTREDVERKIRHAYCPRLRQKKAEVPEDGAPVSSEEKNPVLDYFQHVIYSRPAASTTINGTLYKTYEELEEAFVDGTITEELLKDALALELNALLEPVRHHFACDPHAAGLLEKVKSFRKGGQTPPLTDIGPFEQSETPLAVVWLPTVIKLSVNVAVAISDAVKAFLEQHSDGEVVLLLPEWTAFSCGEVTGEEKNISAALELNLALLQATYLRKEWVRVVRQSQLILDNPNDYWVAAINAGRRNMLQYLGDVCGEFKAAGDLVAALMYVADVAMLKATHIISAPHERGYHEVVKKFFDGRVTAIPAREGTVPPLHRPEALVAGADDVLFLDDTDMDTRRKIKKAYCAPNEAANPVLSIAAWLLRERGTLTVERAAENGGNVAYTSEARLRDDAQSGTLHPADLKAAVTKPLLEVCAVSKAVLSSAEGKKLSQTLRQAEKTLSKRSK
The assay can be described thus: Trypanosoma cruzi tyrosyl tRNA synthetase (TcYRS) _High Tyrosine SOP. Note: in the data most compounds retested in dose-response had high values. Format: functional. As to conditions: 30 µM.

Assay [8] concerns the target T4, Tyrosyl-tRNA synthetase, putative (Trypanosoma cruzi (strain CL Brener)). The assay can be described thus: Trypanosoma cruzi tyrosyl tRNA synthetase (TcYRS) SOP. Format: functional. Conditions: 30 µM.
Assay [9] addresses Chromo domain-containing protein 1 (Saccharomyces cerevisiae (strain ATCC 204508 / S288c) (Baker's yeast)) (UniProt P32657). The assay can be described thus: ScCHD-1 Enzyme Inhibition Assay. Note: in the data most compounds retested in dose-response had high values. Format: functional. Conditions: 30 µM.

For some of these results: Measured potencies and affinities stand elsewhere.

Chain of Chromo domain-containing protein 1 (Saccharomyces cerevisiae (strain ATCC 204508 / S288c) (Baker's yeast)) (P32657 whole entry, the tested form may be a part): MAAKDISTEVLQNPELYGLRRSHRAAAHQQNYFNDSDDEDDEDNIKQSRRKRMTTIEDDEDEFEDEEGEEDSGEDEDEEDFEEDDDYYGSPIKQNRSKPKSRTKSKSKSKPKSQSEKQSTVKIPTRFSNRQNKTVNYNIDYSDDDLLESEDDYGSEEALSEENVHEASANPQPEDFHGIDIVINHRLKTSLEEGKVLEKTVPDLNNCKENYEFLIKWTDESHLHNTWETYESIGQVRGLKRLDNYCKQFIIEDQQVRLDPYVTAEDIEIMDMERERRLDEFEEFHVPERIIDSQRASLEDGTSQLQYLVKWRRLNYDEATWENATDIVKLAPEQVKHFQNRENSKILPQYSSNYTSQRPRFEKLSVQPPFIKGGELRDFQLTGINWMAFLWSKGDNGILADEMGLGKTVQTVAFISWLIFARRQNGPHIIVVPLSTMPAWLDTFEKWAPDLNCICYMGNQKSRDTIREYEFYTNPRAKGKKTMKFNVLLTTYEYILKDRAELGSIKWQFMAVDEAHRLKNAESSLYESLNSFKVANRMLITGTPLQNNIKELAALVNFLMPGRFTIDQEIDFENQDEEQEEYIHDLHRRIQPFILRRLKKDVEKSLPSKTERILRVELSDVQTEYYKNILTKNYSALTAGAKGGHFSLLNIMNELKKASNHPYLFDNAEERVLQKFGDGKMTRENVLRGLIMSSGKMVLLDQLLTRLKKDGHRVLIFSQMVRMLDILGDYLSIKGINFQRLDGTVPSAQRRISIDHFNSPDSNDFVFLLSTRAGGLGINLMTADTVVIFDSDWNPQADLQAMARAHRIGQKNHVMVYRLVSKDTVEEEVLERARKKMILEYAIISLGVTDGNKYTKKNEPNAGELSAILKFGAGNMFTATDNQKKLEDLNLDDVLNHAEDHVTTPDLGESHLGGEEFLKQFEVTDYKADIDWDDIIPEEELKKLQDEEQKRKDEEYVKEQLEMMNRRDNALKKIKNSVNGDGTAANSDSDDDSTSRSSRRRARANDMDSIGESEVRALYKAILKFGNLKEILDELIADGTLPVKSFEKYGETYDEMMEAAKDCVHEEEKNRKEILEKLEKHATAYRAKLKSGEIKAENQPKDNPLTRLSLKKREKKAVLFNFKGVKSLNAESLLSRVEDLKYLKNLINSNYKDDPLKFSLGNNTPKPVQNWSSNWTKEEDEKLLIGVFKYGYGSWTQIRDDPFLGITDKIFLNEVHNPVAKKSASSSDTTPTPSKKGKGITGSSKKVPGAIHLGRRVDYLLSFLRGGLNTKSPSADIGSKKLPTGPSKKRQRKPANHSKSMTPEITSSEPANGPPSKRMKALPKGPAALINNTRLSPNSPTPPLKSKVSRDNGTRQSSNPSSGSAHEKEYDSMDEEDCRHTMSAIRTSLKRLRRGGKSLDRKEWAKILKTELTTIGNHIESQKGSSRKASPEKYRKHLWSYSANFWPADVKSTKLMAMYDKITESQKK
Chain of Protein translocase subunit SecA (Escherichia coli (strain K12)) (P10408 whole entry): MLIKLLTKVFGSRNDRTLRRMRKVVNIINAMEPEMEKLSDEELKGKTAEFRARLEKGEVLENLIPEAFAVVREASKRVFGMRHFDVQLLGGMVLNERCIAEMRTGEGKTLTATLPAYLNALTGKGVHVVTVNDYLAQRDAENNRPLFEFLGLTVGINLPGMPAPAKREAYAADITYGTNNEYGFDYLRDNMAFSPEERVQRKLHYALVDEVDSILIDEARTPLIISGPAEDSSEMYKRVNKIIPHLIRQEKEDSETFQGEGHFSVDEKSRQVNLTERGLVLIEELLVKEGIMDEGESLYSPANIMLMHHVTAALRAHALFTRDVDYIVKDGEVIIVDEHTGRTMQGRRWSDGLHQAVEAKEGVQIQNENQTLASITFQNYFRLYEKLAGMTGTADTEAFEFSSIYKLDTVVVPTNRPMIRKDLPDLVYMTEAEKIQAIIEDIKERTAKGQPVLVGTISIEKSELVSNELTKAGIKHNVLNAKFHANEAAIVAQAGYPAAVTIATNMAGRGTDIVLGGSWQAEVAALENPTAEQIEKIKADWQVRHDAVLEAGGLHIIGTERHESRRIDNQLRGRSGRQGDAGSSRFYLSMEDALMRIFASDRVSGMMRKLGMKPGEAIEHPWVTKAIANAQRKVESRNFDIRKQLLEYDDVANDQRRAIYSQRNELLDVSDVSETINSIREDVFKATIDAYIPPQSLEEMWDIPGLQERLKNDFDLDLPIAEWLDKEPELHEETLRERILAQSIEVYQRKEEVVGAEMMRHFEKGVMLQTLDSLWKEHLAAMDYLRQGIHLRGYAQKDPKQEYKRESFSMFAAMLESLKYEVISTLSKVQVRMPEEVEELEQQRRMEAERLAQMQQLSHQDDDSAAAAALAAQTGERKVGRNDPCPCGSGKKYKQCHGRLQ
Chain of Sialic acid-binding Ig-like lectin 9 (Homo sapiens) (Q9Y336 whole entry): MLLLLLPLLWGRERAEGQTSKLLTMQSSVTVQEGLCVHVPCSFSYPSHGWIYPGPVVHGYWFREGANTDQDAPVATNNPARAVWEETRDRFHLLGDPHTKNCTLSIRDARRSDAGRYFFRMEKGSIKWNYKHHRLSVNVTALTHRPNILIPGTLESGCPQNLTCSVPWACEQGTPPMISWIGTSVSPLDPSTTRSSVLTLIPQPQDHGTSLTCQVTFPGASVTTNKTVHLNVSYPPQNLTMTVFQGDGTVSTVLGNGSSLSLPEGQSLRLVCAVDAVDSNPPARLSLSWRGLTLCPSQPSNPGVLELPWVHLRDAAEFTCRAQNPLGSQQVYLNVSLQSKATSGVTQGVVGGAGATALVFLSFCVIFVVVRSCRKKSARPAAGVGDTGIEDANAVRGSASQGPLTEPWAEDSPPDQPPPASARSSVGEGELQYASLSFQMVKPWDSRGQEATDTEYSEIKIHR

Take `OC(COCc1cccs1)CN1CCC(c2ccn[nH]2)CC1` (stereo unspecified): the Percent Effect in assay [1] is 0.446%; in assay [2] it was 15.2%; in assay [3] it was -3.7%; in assay [4] it was -4.14%; in the assay with Trypanosoma cruzi, -8.03%; in [5], 3.42%. The Percent Effect in assay [6] was 8.6%; in the assay listed under Homo sapiens, 16.3%; in [7], -2.46%; in assay [8], 8.86%; in assay [9], -3.55%.
With `c1ccc(-c2nc(CNC3CCc4ncnn4C3)co2)cc1` (stereo unspecified), the Percent Effect is -6.67% in assay [1]; 20.8% in assay [2]; -3.92% in assay [3]; 12.6% in [4]; 7.68% in the assay on Trypanosoma cruzi; -3.92% in assay [5]. Moreover, the Percent Effect in [6] was 3.21%; in the assay listed under Homo sapiens, 9.63%; in assay [7], 8.74%; in assay [8], 19.5%; in assay [9], -7.68%.
For `COc1cnc(N2CCC(Oc3ccccc3OC)(C(=O)O)CC2)nc1`, the Percent Effect in assay [1] was -5.13%; in assay [2] it was 11%; in assay [3] it was 0.422%; in assay [4] it was 4.04%; in the assay with Trypanosoma cruzi it was 0.595%; in assay [5] it was -2%. The Percent Effect is 8.99% in assay [6]; -4.79% in the assay listed under Homo sapiens; 5.21% in assay [7]; 8.64% in assay [8]; -4.67% in assay [9].
As for `O=C1CC(c2ccncc2)c2c(c(C(=O)O)cn2-c2ccc(F)cc2)N1` (stereo unspecified), the Percent Effect in assay [1] is -3.81%; in assay [2] it was 12%; in assay [3], -34.9%; in assay [4], -1.44%; in the assay on Trypanosoma cruzi, -3.14%; in assay [5] it was -3.35%. Besides, the Percent Effect in assay [6] is 13.7%; in the assay filed under Homo sapiens, 4.82%; in assay [7], 8.47%; in [8], 15.4%; in [9] it was -5.97%.
Turning to `CCc1nnc2n1CCN(Cc1csc(-c3cnn(C)c3)n1)C2`, the Percent Effect in assay [1] is -3.51%; in [2] it was 12.5%; in [3], -7.81%; in assay [4] it was 3.08%; with Trypanosoma cruzi, -3.79%; in [5] it was -2.21%. In addition, the Percent Effect in assay [6] is 18.6%; in the assay listed under Homo sapiens, -7.26%; in assay [7], 5.26%; in [8] it was 0%; in [9], 0.402%.
Consider `CCOc1ccc(-c2ccnc(CC)n2)cc1C(=O)O`, for which the Percent Effect in [1] is 0.91%; in assay [2], 10.8%; in assay [3], -5.65%; in assay [4] it was 16.4%; with Trypanosoma cruzi, 2.9%; in [5], -0.476%. Moreover, the Percent Effect in [6] was 20%; in the assay filed under Homo sapiens, -11.8%; in [7] it was 8.99%; in assay [8], -2.44%; in assay [9] it was -1.49%.
Take `NC(=O)C(CNC(=O)COCC(F)(F)F)Cc1ccc(F)cc1` (stereo unspecified): the Percent Effect in [1] was -3.66%; in [2], 5.26%; in [3], 9.48%; in assay [4], -1.54%; in the assay with Trypanosoma cruzi, 0.292%; in [5], -5.92%. The Percent Effect is 13.1% in assay [6]; -19.6% in the assay listed under Homo sapiens; 2.13% in assay [7]; 15.6% in [8]; -4.87% in assay [9].
Take `CCOCC(O)CN1CCN(C(=O)CC(C)(C)C)CC1` (stereo unspecified): the Percent Effect in assay [1] is -3.75%; in assay [2], -2.7%; in assay [3], -10.6%; in [4] it was 5.4%; in the assay on Trypanosoma cruzi, -1.98%; in [5], 0.401%. In addition, the Percent Effect is -7.75% in [6]; 0.227% in the assay listed under Homo sapiens; 2.46% in [7]; 3.7% in [8]; 1.7% in assay [9].
With `Cc1nccn1CCC1CCCCN1C(=O)c1ccc2[nH]nnc2c1` (stereo unspecified), the Percent Effect in assay [1] is -2.88%; in assay [2], 10.7%; in assay [3] it was -0.957%; in assay [4] it was 10%; in the assay on Trypanosoma cruzi it was 2.63%; in assay [5] it was 16.7%. Moreover, the Percent Effect in assay [6] was 9.59%; in the assay filed under Homo sapiens, 7.47%; in assay [7], 3.83%; in assay [8], 6.17%; in [9] it was -6.44%.
On to `O=C(c1cccc(Cl)c1)N1CC[C@H]2[C@H]1CCN2CC1CCOCC1`, for which the Percent Effect is -2.38% in assay [1]; 0% in assay [2]; 10.3% in [3]; 0.0847% in assay [4]; 0.197% in the assay with Trypanosoma cruzi; 1.17% in assay [5]. The Percent Effect in assay [6] was 9.78%; in the assay listed under Homo sapiens, -5.51%; in assay [7] it was 4.25%; in assay [8] it was 3.85%; in [9] it was -5.25%.
Consider `O=C(NCC1(CO)CC1)c1cccc2ccccc12`, for which the Percent Effect in assay [1] is -5.68%; in [2], 2.74%; in [3], 20.9%; in assay [4] it was -5.02%; in the assay with Trypanosoma cruzi, -4.9%; in assay [5] it was -0.455%. Besides, the Percent Effect in [6] was 10.7%; in the assay filed under Homo sapiens it was 0.244%; in [7], 6.45%; in assay [8], 2.5%; in assay [9] it was -1.94%.

Source of the values: ChEMBL document CHEMBL3988442, “University of Dundee, Small-Polar-MMV Screening Library” (2021).
